Reference: article PMC4336329 (PLoS ONE, 2015)
Screen size: about 310,000 compounds; about 14,000 (4.5%) showed an effect of 50% or more. The effect is printed as a negative number. Many of the other results were omitted from the sample, so strong results are more common in it than they were.

biological target: human ether-à-go-go-related gene (hERG) potassium channel (human, UniProt Q12809); test: primary screen, population patch clamp on CHO cells stably expressing hERG; higher = less effect of the substance
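Further: peak tail current of the secondary pulse compared with the same well before compound.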

human ether-à-go-go-related gene (hERG) potassium channel, sequence (Q12809 whole entry, looked up): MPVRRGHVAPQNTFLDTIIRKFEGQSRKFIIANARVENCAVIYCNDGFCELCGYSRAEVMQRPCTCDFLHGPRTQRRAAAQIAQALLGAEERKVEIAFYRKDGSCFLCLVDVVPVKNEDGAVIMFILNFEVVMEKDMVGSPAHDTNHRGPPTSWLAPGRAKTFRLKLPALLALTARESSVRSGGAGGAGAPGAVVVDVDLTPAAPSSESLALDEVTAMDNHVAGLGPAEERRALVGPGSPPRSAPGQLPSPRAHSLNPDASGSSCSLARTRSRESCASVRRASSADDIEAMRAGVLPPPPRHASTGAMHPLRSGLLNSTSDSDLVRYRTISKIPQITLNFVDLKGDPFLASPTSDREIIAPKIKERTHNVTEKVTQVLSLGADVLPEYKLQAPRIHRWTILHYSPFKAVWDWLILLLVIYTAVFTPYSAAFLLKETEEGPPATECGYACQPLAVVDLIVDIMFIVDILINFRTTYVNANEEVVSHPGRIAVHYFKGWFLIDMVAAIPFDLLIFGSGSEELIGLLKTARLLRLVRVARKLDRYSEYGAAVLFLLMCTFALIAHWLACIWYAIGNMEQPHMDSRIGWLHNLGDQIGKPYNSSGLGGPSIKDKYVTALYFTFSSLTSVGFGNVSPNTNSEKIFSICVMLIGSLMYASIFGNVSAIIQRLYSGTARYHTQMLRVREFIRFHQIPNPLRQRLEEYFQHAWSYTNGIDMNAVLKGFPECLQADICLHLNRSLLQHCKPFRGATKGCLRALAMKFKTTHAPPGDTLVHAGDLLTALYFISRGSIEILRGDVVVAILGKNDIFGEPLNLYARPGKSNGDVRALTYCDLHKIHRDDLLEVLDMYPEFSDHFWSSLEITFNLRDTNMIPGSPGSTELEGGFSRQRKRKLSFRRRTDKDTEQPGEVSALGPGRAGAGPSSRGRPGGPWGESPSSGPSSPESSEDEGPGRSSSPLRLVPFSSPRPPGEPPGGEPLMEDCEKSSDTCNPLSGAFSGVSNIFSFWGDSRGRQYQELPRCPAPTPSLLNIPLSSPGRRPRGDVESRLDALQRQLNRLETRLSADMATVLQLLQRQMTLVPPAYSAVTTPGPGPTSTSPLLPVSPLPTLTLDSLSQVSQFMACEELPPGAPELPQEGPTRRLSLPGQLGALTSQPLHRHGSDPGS

Row | SMILES | hERG current change (%, negative = inhibition) at 10uM
1 | CCOC(=O)C1=CC[C@H]2c3c(c4ccccc4n3C)C[C@H]1N2C | 3.88%
2 | Cc1nc2cc(C(F)(F)F)ccc2n1C1CCN(CC(=O)N2CCCC2)CC1 | -13.1%
3 | CN1CC(C(=O)c2ccc(F)cc2)C(c2ccc(F)cc2)C1 (centres unmarked) | -30.2%
4 | COc1ccc(N(CC(=O)NCCSc2ccccn2)S(=O)(=O)c2ccc(C)cc2)cc1OC | -17.7%
5 | COc1ccc2[nH]cc(C(O)CN3CCN(c4ccccc4F)CC3)c2c1 (centres unmarked) | -22%
6 | COCCn1c(C)cc(C(=O)CN2C(=O)NC3(CCCCCCC3)C2=O)c1C | -59%
7 | COc1ccc(OC)c(-c2csc(N(Cc3ccco3)C(=O)c3ccco3)n2)c1 | 7.74%
8 | Cc1cc(NC(=O)COc2ccc(F)c(Cl)c2)no1 | 17.7%
9 | COc1ccc(C(=O)COC(=O)CNC(=O)C2CCCCC2)c(OC)c1 | -11%
10 | Cc1ccc(C)c(N2CCN(C(=O)CCC(=O)N3CCOc4ccc(Cl)cc43)CC2)c1 | -18.9%
11 | Cc1ccc(CS/C(Nc2ccccc2C)=C(\C#N)C(=O)NCc2ccco2)c(C)c1 | 9.03%
12 | O=C(Cn1nc(-c2ccccc2)ccc1=O)NCCN1CCN(c2cccc(Cl)c2)CC1 | -24.4%
13 | C=CCc1ccc(OCCCCOc2ccc(C(=O)O)cc2)c(OC)c1 | 14%
14 | CN(C)C(=O)Oc1c(Cl)cc(Cl)c2ccccc12 | -36.2%
15 | Cc1ccccc1-n1cnc2cc(NCc3cccs3)ccc21 | -31%
16 | Cc1[nH]n(-c2cccc([N+](=O)[O-])c2)c(=O)c1-c1ccccc1 | 15.8%
17 | Cc1nc2cc(C(=O)NCCN3CCOCC3)ccc2n1-c1ccc(F)cc1F | -3.86%
18 | Cc1sc2nc(-c3cccnc3)[nH]c(=O)c2c1-c1ccccc1 | -4.06%
19 | COc1ccc(-n2ncc3c2CC(C)(C)CC3NC(=O)c2ocnc2C)cc1 (centres unmarked) | -53.5%
20 | COc1cc([C@@H]2c3cc4c(cc3[C@@H](O)[C@H]3COC(=O)[C@H]23)OCO4)cc(OC)c1O[Si](C)(C)C(C)(C)C | 17.8%
21 | CC(=O)n1cc(N(C(=O)CCl)c2ccc([N+](=O)[O-])cc2)c2ccccc21 | -57.1%

Row | SMILES | hERG current change (%, negative = inhibition) at 10uM
22 | COc1ccc(C(=O)C2CN(C)CC2C(=O)c2ccc(OC)cc2)cc1 (centres unmarked) | -57.9%
23 | COc1ccc(S(=O)(=O)NCc2cccnc2)cc1NC(=O)c1ccc(C)cc1 | -17.6%
24 | CCCCCOC(=O)c1ccc(N2C(=O)C3C4C=CC(C4)C3C2=O)cc1 (centres unmarked) | -6.84%
25 | CCOc1ccc(OCc2ccc(C(=O)N(CC)CC)cc2)cc1 | 2.22%
26 | CCn1cc(C(=O)NCCCOC)c(=O)c2cc(S(=O)(=O)N3CCC(C)CC3)ccc21 | -10.3%
27 | Cn1c(CO)c(-c2ccccc2)c2cc([N+](=O)[O-])ccc21 | 10.2%
28 | O=C1N(c2cccc(Cl)c2)C(c2cccnc2)N2CCCN12 (centres unmarked) | -4.39%
29 | Cc1ccc(NC(/C=C/N(C)C)=C/C(=O)C(F)(F)F)c(C)c1 | -56.7%
30 | Cn1c(=O)c2c(nc(Br)n2CC(=O)c2cccs2)n(C)c1=O | -6.03%
31 | COc1ccc(-c2cc(C#N)nc(N3CCNCC3)n2)cc1 | -79.3%
32 | CCN(CC(=O)NCc1ccc(F)cc1)C(=O)COc1ccc2ccccc2c1 | -70.5%
33 | O=C(c1nc2ccccn2c1CN1CCN(c2ccccc2O)CC1)N1CCCC1 | 34.7%
34 | CC(C(=O)NCc1ccccn1)c1ccc([N+](=O)[O-])cc1 (centres unmarked) | -49.5%
35 | COCCNS(=O)(=O)c1ccc2c(c1)Cc1cc(S(=O)(=O)NCCOC)ccc1-2 | -22.1%
36 | CCN(CC)S(=O)(=O)c1ccc(OC)nc1 | 10.4%
37 | CCOc1ccc(CN2CCN(Cc3ccc(C)o3)CC2CCO)cc1 (centres unmarked) | -104%
38 | CCN(CC)c1ccc(CNc2ccc3c(c2)ncn3C(C)(C)C)cc1 | 1.91%
39 | Cc1cc(C(=O)NNC(=O)c2cccc([N+](=O)[O-])c2)n[nH]1 | 18.9%
40 | CCc1ccccc1NC(=O)CN1CCN(C(=O)CNC(=O)c2ccc(-c3ccccc3)cc2)CC1 | -57%
41 | Cc1csc2nc(O)c(C(=O)NCCCc3ccccc3)c(=O)n12 | -20%
42 | O=C(N1CCCCCC1)n1c(Cc2ccccc2)nc2ccccc21 | -30.5%

Row | SMILES | hERG current change (%, negative = inhibition) at 10uM
43 | COc1ccc(S(=O)(=O)N2CCN(Cc3c[nH]c4ccccc34)CC2)cc1 | -24.9%
44 | CC(=O)Oc1ccc2ccccc2c1C(NC(=O)Cc1ccccc1)c1ccccc1Cl (centres unmarked) | 7.9%
45 | Cc1nn(CC#N)c(=O)n1-c1ccccc1 | 8.38%
46 | Cc1cc(C(C)(C)C)cc(C)c1Cn1c2[n+](c3ccc(C(F)(F)F)cc31)CCCCC2.[Cl-] | -55.4%
47 | COc1cccc(C(=O)NCC(C)(C)SCc2ccc(F)cc2)c1 | -28.2%
48 | CCOC(=O)c1cnn(CCOC(=O)c2ccccc2F)c1NC(=O)c1ccccc1F | -15.6%
49 | Cc1ccc(S(=O)(=O)N2CCN(CC(=O)N/N=C/c3ccc(C)o3)CC2)cc1 | -38.9%
50 | C[C@H]1CN=C(Nc2ccccc2)N1CC1CCCCCC1 | -24.5%
51 | O=C(NCC(c1ccco1)N1CCc2ccccc2C1)C(=O)Nc1cc(F)ccc1F (centres unmarked) | -52.3%
52 | COc1ccc(CNCc2cn(-c3cccc(F)c3)nc2-c2ccc(C)o2)cc1 | -55.5%
53 | Cc1ccc(-c2nn(-c3ccccc3)cc2C(=O)NCC2CCCO2)cc1 (centres unmarked) | -25.8%
54 | CC(C)(C)NC(=O)C(c1cccs1)N(Cc1ccco1)C(=O)c1csnn1 (centres unmarked) | -1.46%
55 | CC1CN(C(=O)CSc2nc(-c3ccccc3)cs2)CC(C)O1 (centres unmarked) | 3.57%
56 | CCOC(=O)N1CCN(c2nnc(-c3ccccc3)c3ccccc23)CC1 | -22%
57 | Cc1ccccc1CC(=O)NCc1cccnc1 | 10.8%
58 | COc1ccc2c(c1OC)C(=O)N(c1nc(SC)n[nH]1)C2=O | 18.3%
59 | O=C1CCN(Cc2cccnc2)CCN1[C@H](CO)c1ccccc1 | 16%
60 | O=C(Nc1cc(C(F)(F)F)ccc1N1CCOCC1)c1cccnc1 | -42.3%
61 | O=C(Cn1c(=O)n(Cc2ccc3c(c2)OCO3)c(=O)c2ccccc21)N1CCCc2ccccc21 | 4.46%
62 | CCn1c(SCC(=O)Nc2ccc3c(c2)OCCO3)nnc1-c1ccccn1 | -16.1%
63 | Cc1cc(C)nc(N(C#N)Cc2ccc(Br)cc2)n1 | 4.33%

Row | SMILES | hERG current change (%, negative = inhibition) at 10uM
64 | CNC(=O)c1c(NC(=O)c2ccc(N3C(=O)CCC3=O)cc2)sc2c1CCCC2 | -13.3%
65 | O=C(N/C(=C/c1ccccc1F)C(=O)N1CCCCC1)c1ccccc1 | 10.1%
66 | O=C(N/N=C/c1cn(-c2ccccc2)nc1-c1cccnc1)c1ccccc1 | -60.7%
67 | CCN1CCCC1CNC(=O)Cn1cnc2sc(C)c(S(=O)(=O)N3CCC(C)CC3)c2c1=O (centres unmarked) | -14.5%
68 | CC1CCCC(NC(=S)Nc2cccc(S(=O)(=O)N(C)C)c2)C1C (centres unmarked) | 13.7%
69 | Cc1cccc(OCC(=O)NNC(=O)C2CCN(c3ncnc4sc(C)c(C)c34)CC2)c1 | -48.2%
70 | CN([C@@H](C(=O)OC(C)(C)C)c1ccccc1)S(=O)(=O)c1cccc(S(=O)(=O)N(C)[C@@H](C(=O)OC(C)(C)C)c2ccccc2)c1 | 14.3%
71 | Cc1cc(-c2nnc(SCC(=O)Nc3cccc(Cl)c3)n2N)n[nH]1 | -71.9%
72 | CCN(Cc1cc2ccccc2[nH]c1=O)C(=O)c1cccc([N+](=O)[O-])c1 | -21.8%
73 | O=S(=O)(NC1CCCCC1N1CCCCC1)c1ccc(Cl)cc1 (centres unmarked) | -5.16%
74 | O=C1NC(=O)C(CCc2ccncc2)(CCc2ccncc2)C(=O)N1Cc1ccccc1 | -72.5%
75 | CCC(C)c1ccc(S(=O)(=O)N2CCN(C(C)C(=O)NC3CCCC3)CC2)cc1 (centres unmarked) | -79.1%
76 | FC(F)(F)c1cc(-c2ccc(Cl)cc2)nc(NCc2cccnc2)n1 | 3.07%
77 | O=C(c1ccco1)N1CCN(Cc2nc3ccccc3c(=O)n2-c2ccc(F)cc2)CC1 | -18.8%
78 | CSc1cccc(NC(=S)N(CCN(C)C)C(C)c2ccccn2)c1 (centres unmarked) | -36.2%
79 | COc1ccc(N(C)C(=O)c2cnc(N3CCN(c4ncccn4)CC3)c3ccccc23)cc1 | -11.8%
80 | O=C(/C=C/c1ccccc1Cl)N1CCN(c2ncccn2)CC1 | -32.4%
81 | CC(C)C[C@H](NC(=O)c1nc[nH]c1C(=O)NC1CCN(C(=O)OC(C)(C)C)CC1)C(=O)OCc1ccccc1 | 3.48%
82 | CCOC(=O)CSc1nc(N)cc(=O)[nH]1 | 7.78%
83 | CCOC(=O)c1[nH]cnc1C(=O)Nc1ccc(C)cc1 | 11.6%
